Substitutions are numbered along the chain they refer to.
Legend:
Assay in all cases: PBM; 200 nM protein, PBS
Conditions in all cases: dsDNA, one strand shown
ALX4 [1] = molecular target: ALX4 (Homo sapiens, UniProt Q9H161 200-286)
ALX4 [2] = molecular target: ALX4 (Homo sapiens, UniProt Q9H161 200-286, Q225E)
MSX2 [3] = molecular target: MSX2 (Homo sapiens, UniProt P35548 130-214, R199I)
MSX2 [4] = molecular target: MSX2 (Homo sapiens, UniProt P35548 130-214)
MSX2 [5] = molecular target: MSX2 (Homo sapiens, UniProt P35548 130-214, F161Y)
PAX4 [6] = molecular target: T1, PAX4 (Homo sapiens, UniProt O43316 9-242, R200K)
T1 sequence: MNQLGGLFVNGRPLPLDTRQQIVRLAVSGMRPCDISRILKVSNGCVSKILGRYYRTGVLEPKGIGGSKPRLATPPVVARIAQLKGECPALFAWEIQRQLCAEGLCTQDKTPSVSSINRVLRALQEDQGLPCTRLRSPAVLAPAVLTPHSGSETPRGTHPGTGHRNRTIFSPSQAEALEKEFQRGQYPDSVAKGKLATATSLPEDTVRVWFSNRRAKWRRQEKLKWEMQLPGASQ

PAX4 [7] = molecular target: T2, PAX4 (Homo sapiens, UniProt O43316 9-242)
T2 sequence: T1 sequence with K192R

HOXB6 [8] = molecular target: HOXB6 (Homo sapiens, UniProt P17509 132-218, K202E)
PAX4 [9] = molecular target: T3, PAX4 (Homo sapiens, UniProt O43316 9-242, R200Q)
T3 sequence: T1 sequence with K192Q

PAX4 [10] = molecular target: T4, PAX4 (Homo sapiens, UniProt O43316 9-242, F177V)
T4 sequence: T1 sequence with F169V, K192R

PAX4 [11] = molecular target: T5, PAX4 (Homo sapiens, UniProt O43316 9-242, F177Y)
T5 sequence: T1 sequence with F169Y, K192R

PAX4 [12] = molecular target: T6, PAX4 (Homo sapiens, UniProt O43316 9-242, R227W)
T6 sequence: T1 sequence with K192R, R219W

HOXB6 [13] = molecular target: HOXB6 (Homo sapiens, UniProt P17509 132-218)
VAX1 [14] = molecular target: VAX1 (Homo sapiens, UniProt Q5SQQ9 86-172)
VAX1 [15] = molecular target: VAX1 (Homo sapiens, UniProt Q5SQQ9 86-172, T142I)
VAX1 [16] = molecular target: VAX1 (Homo sapiens, UniProt Q5SQQ9 86-172, K157R)
ALX1 [17] = molecular target: ALX1 (Homo sapiens, UniProt Q15699 118-204, L144V)
ALX1 [18] = molecular target: ALX1 (Homo sapiens, UniProt Q15699 118-204, L144R)
ALX1 [19] = molecular target: ALX1 (Homo sapiens, UniProt Q15699 118-204)
HOXA2 [20] = molecular target: HOXA2 (Homo sapiens, UniProt O43364 129-215, R185T)
PITX2 = PITX2 (Homo sapiens, UniProt Q99697 72-157)
HOXA2 [21] = molecular target: HOXA2 (Homo sapiens, UniProt O43364 129-215, R185K)
HOXA2 [22] = molecular target: HOXA2 (Homo sapiens, UniProt O43364 129-215, Y150S)
HOXA2 [23] = molecular target: HOXA2 (Homo sapiens, UniProt O43364 129-215)
PROP1 [24] = molecular target: PROP1 (Homo sapiens, UniProt O75360 56-141)
PROP1 [25] = molecular target: PROP1 (Homo sapiens, UniProt O75360 56-141, R99H)
PROP1 [26] = molecular target: PROP1 (Homo sapiens, UniProt O75360 56-141, F88S)
NKX2-6 = molecular target: T7, NKX2-6 (Homo sapiens, UniProt A6NCS4 118-204, R150C)
T7 sequence: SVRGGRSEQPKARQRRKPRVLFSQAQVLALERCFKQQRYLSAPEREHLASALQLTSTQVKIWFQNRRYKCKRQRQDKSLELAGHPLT

ALX3 [27] = molecular target: ALX3 (Homo sapiens, UniProt O95076 139-225, N203Q)
ALX3 [28] = molecular target: ALX3 (Homo sapiens, UniProt O95076 139-225)
ALX3 [29] = molecular target: ALX3 (Homo sapiens, UniProt O95076 139-225, L168Q)
ALX3 [30] = molecular target: ALX3 (Homo sapiens, UniProt O95076 139-225, L168V)
ALX3 [31] = molecular target: ALX3 (Homo sapiens, UniProt O95076 139-225, N203S)
HOXD13 [32] = molecular target: HOXD13 (Homo sapiens, UniProt P35453 263-343, T313R)
HOXD13 [33] = molecular target: HOXD13 (Homo sapiens, UniProt P35453 263-343)
HOXD13 [34] = molecular target: HOXD13 (Homo sapiens, UniProt P35453 263-343, T313A)
HOXC9 = HOXC9 (Homo sapiens, UniProt P31274 178-260, R222W)
Sequence of HOXC9 (P31274 178-260 R222W): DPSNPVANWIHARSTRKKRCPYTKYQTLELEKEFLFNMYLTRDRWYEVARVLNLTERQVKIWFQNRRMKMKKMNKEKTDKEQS

Sequence of ALX4 (Homo sapiens, UniProt Q9H161 200-286, Q225E) (Q9H161 200-286 Q225E): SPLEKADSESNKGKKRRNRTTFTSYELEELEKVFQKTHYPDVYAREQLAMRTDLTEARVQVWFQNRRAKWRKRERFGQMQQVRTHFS
Sequence of ALX4 (Homo sapiens, UniProt Q9H161 200-286) (Q9H161 200-286): as the sequence (Q9H161 200-286 Q225E) above, with E26Q counted along it
Sequence of VAX1 (Homo sapiens, UniProt Q5SQQ9 86-172, T142I) (Q5SQQ9 86-172 T142I): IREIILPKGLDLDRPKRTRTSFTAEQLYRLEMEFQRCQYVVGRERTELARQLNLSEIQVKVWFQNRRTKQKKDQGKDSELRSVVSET
Sequence of VAX1 (Homo sapiens, UniProt Q5SQQ9 86-172) (Q5SQQ9 86-172): as the sequence (Q5SQQ9 86-172 T142I) above, with I57T counted along it
Sequence of MSX2 (Homo sapiens, UniProt P35548 130-214, F161Y) (P35548 130-214 F161Y): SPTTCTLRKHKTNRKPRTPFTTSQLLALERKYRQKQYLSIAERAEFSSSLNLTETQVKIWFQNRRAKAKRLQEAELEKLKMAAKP
Sequence of ALX3 (Homo sapiens, UniProt O95076 139-225, N203Q) (O95076 139-225 N203Q): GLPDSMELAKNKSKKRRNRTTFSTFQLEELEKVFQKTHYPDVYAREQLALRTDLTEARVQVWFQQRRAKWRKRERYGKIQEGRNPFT
Sequence of VAX1 (Homo sapiens, UniProt Q5SQQ9 86-172, K157R) (Q5SQQ9 86-172 K157R): as the sequence (Q5SQQ9 86-172 T142I) above, with I57T, K72R counted along it
Sequence of MSX2 (Homo sapiens, UniProt P35548 130-214, R199I) (P35548 130-214 R199I): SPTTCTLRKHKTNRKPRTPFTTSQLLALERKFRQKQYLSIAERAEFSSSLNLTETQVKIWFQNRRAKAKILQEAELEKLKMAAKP
Sequence of ALX3 (Homo sapiens, UniProt O95076 139-225, N203S) (O95076 139-225 N203S): as the sequence (O95076 139-225 N203Q) above, with Q65S counted along it
Sequence of MSX2 (Homo sapiens, UniProt P35548 130-214) (P35548 130-214): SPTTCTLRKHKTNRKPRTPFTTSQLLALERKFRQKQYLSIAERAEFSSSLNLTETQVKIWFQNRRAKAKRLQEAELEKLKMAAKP
Sequence of ALX1 (Homo sapiens, UniProt Q15699 118-204) (Q15699 118-204): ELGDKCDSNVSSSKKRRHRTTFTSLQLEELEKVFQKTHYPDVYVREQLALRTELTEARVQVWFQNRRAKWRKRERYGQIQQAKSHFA
Sequence of HOXB6 (Homo sapiens, UniProt P17509 132-218, K202E) (P17509 132-218 K202E): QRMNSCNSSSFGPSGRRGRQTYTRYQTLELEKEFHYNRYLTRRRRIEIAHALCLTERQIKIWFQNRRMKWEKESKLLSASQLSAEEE
Sequence of PROP1 (Homo sapiens, UniProt O75360 56-141, F88S) (O75360 56-141 F88S): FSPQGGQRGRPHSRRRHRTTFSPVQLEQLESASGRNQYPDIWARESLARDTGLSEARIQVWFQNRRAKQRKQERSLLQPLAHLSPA
Sequence of HOXA2 (Homo sapiens, UniProt O43364 129-215, Y150S) (O43364 129-215 Y150S): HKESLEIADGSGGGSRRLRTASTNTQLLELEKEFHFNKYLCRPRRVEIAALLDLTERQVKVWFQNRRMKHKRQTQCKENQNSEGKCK
Sequence of ALX3 (Homo sapiens, UniProt O95076 139-225) (O95076 139-225): as the sequence (O95076 139-225 N203Q) above, with Q65N counted along it
Sequence of PROP1 (Homo sapiens, UniProt O75360 56-141, R99H) (O75360 56-141 R99H): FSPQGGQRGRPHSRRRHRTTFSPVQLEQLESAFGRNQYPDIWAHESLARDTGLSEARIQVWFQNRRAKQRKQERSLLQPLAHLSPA
Sequence of HOXD13 (Homo sapiens, UniProt P35453 263-343, T313A) (P35453 263-343 T313A): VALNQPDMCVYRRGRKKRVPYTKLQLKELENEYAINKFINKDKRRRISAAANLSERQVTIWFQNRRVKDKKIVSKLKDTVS
Sequence of ALX3 (Homo sapiens, UniProt O95076 139-225, L168V) (O95076 139-225 L168V): as the sequence (O95076 139-225 N203Q) above, with L30V, Q65N counted along it
Sequence of ALX1 (Homo sapiens, UniProt Q15699 118-204, L144R) (Q15699 118-204 L144R): as the sequence (Q15699 118-204) above, with L27R counted along it
Sequence of HOXD13 (Homo sapiens, UniProt P35453 263-343, T313R) (P35453 263-343 T313R): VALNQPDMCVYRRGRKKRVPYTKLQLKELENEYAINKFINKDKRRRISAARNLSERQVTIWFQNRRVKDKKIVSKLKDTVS
Sequence of HOXD13 (Homo sapiens, UniProt P35453 263-343) (P35453 263-343): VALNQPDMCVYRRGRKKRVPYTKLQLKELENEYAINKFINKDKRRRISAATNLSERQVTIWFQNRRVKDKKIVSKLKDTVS
Sequence of HOXA2 (Homo sapiens, UniProt O43364 129-215, R185K) (O43364 129-215 R185K): as the sequence (O43364 129-215 Y150S) above, with S22Y, R57K counted along it
Sequence of HOXA2 (Homo sapiens, UniProt O43364 129-215) (O43364 129-215): as the sequence (O43364 129-215 Y150S) above, with S22Y counted along it
Sequence of PROP1 (Homo sapiens, UniProt O75360 56-141) (O75360 56-141): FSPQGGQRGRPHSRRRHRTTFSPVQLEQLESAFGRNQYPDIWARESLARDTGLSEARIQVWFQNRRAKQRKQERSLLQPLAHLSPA
Sequence of HOXA2 (Homo sapiens, UniProt O43364 129-215, R185T) (O43364 129-215 R185T): as the sequence (O43364 129-215 Y150S) above, with S22Y, R57T counted along it
Sequence of ALX1 (Homo sapiens, UniProt Q15699 118-204, L144V) (Q15699 118-204 L144V): as the sequence (Q15699 118-204) above, with L27V counted along it
Sequence of HOXB6 (Homo sapiens, UniProt P17509 132-218) (P17509 132-218): as the sequence (P17509 132-218 K202E) above, with E71K counted along it
Sequence of ALX3 (Homo sapiens, UniProt O95076 139-225, L168Q) (O95076 139-225 L168Q): as the sequence (O95076 139-225 N203Q) above, with L30Q, Q65N counted along it

CGTGGAGC
binding signal (ALX4 [1]): 8.15 upbm affinity estimate (log intensity, higher = more binding, comparable within an allelic series) | binding signal (ALX4 [2]): 8.37 upbm affinity estimate (log intensity, higher = more binding, comparable within an allelic series) | binding signal (MSX2 [3]): 9.58 upbm affinity estimate (log intensity, higher = more binding, comparable within an allelic series) | binding signal (MSX2 [4]): 9.61 upbm affinity estimate (log intensity, higher = more binding, comparable within an allelic series) | binding signal (MSX2 [5]): 9.61 upbm affinity estimate (log intensity, higher = more binding, comparable within an allelic series)

AAGGGGGA
binding signal (PAX4 [6]): 9.21 upbm affinity estimate (log intensity, higher = more binding, comparable within an allelic series) | binding signal (PAX4 [7]): 9.23 upbm affinity estimate (log intensity, higher = more binding, comparable within an allelic series) | binding signal (HOXB6 [8]): 8.87 upbm affinity estimate (log intensity, higher = more binding, comparable within an allelic series) | binding signal (PAX4 [9]): 9.23 upbm affinity estimate (log intensity, higher = more binding, comparable within an allelic series) | binding signal (PAX4 [10]): 9.11 upbm affinity estimate (log intensity, higher = more binding, comparable within an allelic series) | binding signal (PAX4 [11]): 9.2 upbm affinity estimate (log intensity, higher = more binding, comparable within an allelic series) | binding signal (PAX4 [12]): 9.25 upbm affinity estimate (log intensity, higher = more binding, comparable within an allelic series) | binding signal (HOXB6 [13]): 8.75 upbm affinity estimate (log intensity, higher = more binding, comparable within an allelic series)

AGGAGCCC
binding signal (ALX4 [1]): 7.99 upbm affinity estimate (log intensity, higher = more binding, comparable within an allelic series) | binding signal (ALX4 [2]): 8.19 upbm affinity estimate (log intensity, higher = more binding, comparable within an allelic series) | binding signal (VAX1 [14]): 6.97 upbm affinity estimate (log intensity, higher = more binding, comparable within an allelic series) | binding signal (VAX1 [15]): 7.08 upbm affinity estimate (log intensity, higher = more binding, comparable within an allelic series) | binding signal (VAX1 [16]): 7.05 upbm affinity estimate (log intensity, higher = more binding, comparable within an allelic series)

AAATTAGT
binding signal (ALX4 [1]): 13.5 upbm affinity estimate (log intensity, higher = more binding, comparable within an allelic series) | binding signal (ALX4 [2]): 12.5 upbm affinity estimate (log intensity, higher = more binding, comparable within an allelic series) | binding signal (ALX1 [17]): 11.4 upbm affinity estimate (log intensity, higher = more binding, comparable within an allelic series) | binding signal (PAX4 [9]): 12 upbm affinity estimate (log intensity, higher = more binding, comparable within an allelic series) | binding signal (ALX1 [18]): 10.9 upbm affinity estimate (log intensity, higher = more binding, comparable within an allelic series) | binding signal (PAX4 [12]): 10.9 upbm affinity estimate (log intensity, higher = more binding, comparable within an allelic series) | binding signal (ALX1 [19]): 12.1 upbm affinity estimate (log intensity, higher = more binding, comparable within an allelic series)

CCGTCTAG
binding signal (ALX4 [1]): 7.85 upbm affinity estimate (log intensity, higher = more binding, comparable within an allelic series) | binding signal (ALX4 [2]): 8.02 upbm affinity estimate (log intensity, higher = more binding, comparable within an allelic series) | binding signal (MSX2 [3]): 9.52 upbm affinity estimate (log intensity, higher = more binding, comparable within an allelic series) | binding signal (MSX2 [4]): 9.39 upbm affinity estimate (log intensity, higher = more binding, comparable within an allelic series) | binding signal (VAX1 [14]): 6.91 upbm affinity estimate (log intensity, higher = more binding, comparable within an allelic series) | binding signal (MSX2 [5]): 9.55 upbm affinity estimate (log intensity, higher = more binding, comparable within an allelic series) | binding signal (VAX1 [15]): 7.09 upbm affinity estimate (log intensity, higher = more binding, comparable within an allelic series) | binding signal (VAX1 [16]): 7.03 upbm affinity estimate (log intensity, higher = more binding, comparable within an allelic series)

GTCTTAAA
binding signal (PAX4 [6]): 10.3 upbm affinity estimate (log intensity, higher = more binding, comparable within an allelic series) | binding signal (PAX4 [7]): 10.4 upbm affinity estimate (log intensity, higher = more binding, comparable within an allelic series)

TGAATTAA
binding signal (PAX4 [6]): 11.8 upbm affinity estimate (log intensity, higher = more binding, comparable within an allelic series) | binding signal (PAX4 [7]): 12.3 upbm affinity estimate (log intensity, higher = more binding, comparable within an allelic series) | binding signal (HOXA2 [20]): 11.1 upbm affinity estimate (log intensity, higher = more binding, comparable within an allelic series) | binding signal (PAX4 [9]): 11.9 upbm affinity estimate (log intensity, higher = more binding, comparable within an allelic series) | binding signal (PITX2): 11.2 upbm affinity estimate (log intensity, higher = more binding, comparable within an allelic series) | binding signal (HOXA2 [21]): 12.5 upbm affinity estimate (log intensity, higher = more binding, comparable within an allelic series) | binding signal (PAX4 [10]): 10.6 upbm affinity estimate (log intensity, higher = more binding, comparable within an allelic series) | binding signal (PAX4 [11]): 11.1 upbm affinity estimate (log intensity, higher = more binding, comparable within an allelic series) | binding signal (HOXA2 [22]): 10.8 upbm affinity estimate (log intensity, higher = more binding, comparable within an allelic series) | binding signal (HOXA2 [23]): 11.1 upbm affinity estimate (log intensity, higher = more binding, comparable within an allelic series)

CCGGGCCC
binding signal (PAX4 [6]): 9.07 upbm affinity estimate (log intensity, higher = more binding, comparable within an allelic series) | binding signal (PAX4 [7]): 9.07 upbm affinity estimate (log intensity, higher = more binding, comparable within an allelic series) | binding signal (PAX4 [9]): 9.07 upbm affinity estimate (log intensity, higher = more binding, comparable within an allelic series) | binding signal (PAX4 [10]): 9.05 upbm affinity estimate (log intensity, higher = more binding, comparable within an allelic series) | binding signal (PAX4 [11]): 9 upbm affinity estimate (log intensity, higher = more binding, comparable within an allelic series) | binding signal (PROP1 [24]): 6.54 upbm affinity estimate (log intensity, higher = more binding, comparable within an allelic series) | binding signal (PROP1 [25]): 6.73 upbm affinity estimate (log intensity, higher = more binding, comparable within an allelic series) | binding signal (PROP1 [26]): 6.36 upbm affinity estimate (log intensity, higher = more binding, comparable within an allelic series) | binding signal (PAX4 [12]): 9.12 upbm affinity estimate (log intensity, higher = more binding, comparable within an allelic series)

GCCCGGCA
binding signal (PAX4 [6]): 9.23 upbm affinity estimate (log intensity, higher = more binding, comparable within an allelic series) | binding signal (PAX4 [7]): 9.34 upbm affinity estimate (log intensity, higher = more binding, comparable within an allelic series) | binding signal (NKX2-6): 9.33 upbm affinity estimate (log intensity, higher = more binding, comparable within an allelic series) | binding signal (PAX4 [9]): 9.28 upbm affinity estimate (log intensity, higher = more binding, comparable within an allelic series) | binding signal (PAX4 [10]): 9.09 upbm affinity estimate (log intensity, higher = more binding, comparable within an allelic series) | binding signal (PAX4 [11]): 9.13 upbm affinity estimate (log intensity, higher = more binding, comparable within an allelic series) | binding signal (PAX4 [12]): 9.21 upbm affinity estimate (log intensity, higher = more binding, comparable within an allelic series)

CGGCTGAG
binding signal (PAX4 [6]): 9.44 upbm affinity estimate (log intensity, higher = more binding, comparable within an allelic series) | binding signal (PAX4 [7]): 9.36 upbm affinity estimate (log intensity, higher = more binding, comparable within an allelic series) | binding signal (ALX3 [27]): 7.73 upbm affinity estimate (log intensity, higher = more binding, comparable within an allelic series) | binding signal (PAX4 [9]): 9.42 upbm affinity estimate (log intensity, higher = more binding, comparable within an allelic series) | binding signal (PAX4 [10]): 9.34 upbm affinity estimate (log intensity, higher = more binding, comparable within an allelic series) | binding signal (ALX3 [28]): 7.82 upbm affinity estimate (log intensity, higher = more binding, comparable within an allelic series) | binding signal (PAX4 [11]): 9.23 upbm affinity estimate (log intensity, higher = more binding, comparable within an allelic series) | binding signal (ALX3 [29]): 7.79 upbm affinity estimate (log intensity, higher = more binding, comparable within an allelic series) | binding signal (ALX3 [30]): 7.77 upbm affinity estimate (log intensity, higher = more binding, comparable within an allelic series) | binding signal (PAX4 [12]): 9.35 upbm affinity estimate (log intensity, higher = more binding, comparable within an allelic series) | binding signal (ALX3 [31]): 7.7 upbm affinity estimate (log intensity, higher = more binding, comparable within an allelic series)

AATTTATA
binding signal (PAX4 [6]): 11.2 upbm affinity estimate (log intensity, higher = more binding, comparable within an allelic series) | binding signal (PAX4 [7]): 11.4 upbm affinity estimate (log intensity, higher = more binding, comparable within an allelic series) | binding signal (ALX3 [27]): 8.61 upbm affinity estimate (log intensity, higher = more binding, comparable within an allelic series) | binding signal (HOXD13 [32]): 10.9 upbm affinity estimate (log intensity, higher = more binding, comparable within an allelic series) | binding signal (PAX4 [9]): 11.3 upbm affinity estimate (log intensity, higher = more binding, comparable within an allelic series) | binding signal (HOXD13 [33]): 11.7 upbm affinity estimate (log intensity, higher = more binding, comparable within an allelic series) | binding signal (PAX4 [10]): 10.6 upbm affinity estimate (log intensity, higher = more binding, comparable within an allelic series) | binding signal (PAX4 [11]): 10.8 upbm affinity estimate (log intensity, higher = more binding, comparable within an allelic series) | binding signal (HOXD13 [34]): 11.6 upbm affinity estimate (log intensity, higher = more binding, comparable within an allelic series) | binding signal (HOXC9): 11.1 upbm affinity estimate (log intensity, higher = more binding, comparable within an allelic series) | binding signal (PAX4 [12]): 10.7 upbm affinity estimate (log intensity, higher = more binding, comparable within an allelic series) | binding signal (ALX3 [31]): 8.71 upbm affinity estimate (log intensity, higher = more binding, comparable within an allelic series)
